Source: PubChem
In the library only some 7.4% were active in any assay of this set; here they are far more common.
ELG1 genotoxic: genotoxicity induction in ELG1-luciferase HEK293T cells; HEK293T ELG1-luciferase reporter, luminescence, 16 h; Potency, µM (series often up to 46 µM), actives largely listed as activators; 1.3% of 330,000 active; AID 504466; further: nearly all actives have a fitted effect of over 60% in size
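Cells (2,000/well) expressing the ELG1-luciferase fusion are dosed by pin tool and kept 16 hr at 37 °C, 5% CO2. Signal comes from ONE-Glo luciferase reagent after 30 min at room temperature.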
SMN2 splice up: increases expression of the SMN2 splice variant; HEK293 SMN2-luciferase splicing reporter, luminescence, 30-36 h; Potency, µM (titrated, usually from 46.1 µM), usual class: activators; 2.8% of 210,000 active; AID 1458; further: nearly all actives have a fitted effect of over 55% in size
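qHTS luciferase splicing reporter: luminescence rises when SMN2 exon 7 is included in transfected HEK293 cells. Compound exposure lasted 30-36 h at 37C, with 4.5 mM final sodium butyrate as control, followed by a ONE-Glo read.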
Rab9 promoter act: Rab9 promoter activation; Huh7 Rab9 promoter-luciferase reporter, luminescence, 24 h; Potency, µM (titrated, usually from 9.22 µM), usual class: activators; 2.8% of 320,000 active; AID 485297; further: nearly all actives have a fitted effect of over 60% in size
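Luciferase signal after 10 min detection reagent at ambient indicates Rab9 promoter upregulation; stably transfected Huh7 cells were treated 24 h with compound in DMSO at 37 °C, 5% CO2.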
FLuc counter: counter-screen for miR-21 project: firefly luciferase inhibitors or activators; P08659; purified FLuc, Km substrates, luminescence inhibition; Potency, µM (doses to about 57.5 µM), actives largely listed as inhibitors; 6.9% of 360,000 active; AID 588342; further: nearly all actives have a fitted effect of over 55% in size
Target sequence (P08659 whole entry, looked up): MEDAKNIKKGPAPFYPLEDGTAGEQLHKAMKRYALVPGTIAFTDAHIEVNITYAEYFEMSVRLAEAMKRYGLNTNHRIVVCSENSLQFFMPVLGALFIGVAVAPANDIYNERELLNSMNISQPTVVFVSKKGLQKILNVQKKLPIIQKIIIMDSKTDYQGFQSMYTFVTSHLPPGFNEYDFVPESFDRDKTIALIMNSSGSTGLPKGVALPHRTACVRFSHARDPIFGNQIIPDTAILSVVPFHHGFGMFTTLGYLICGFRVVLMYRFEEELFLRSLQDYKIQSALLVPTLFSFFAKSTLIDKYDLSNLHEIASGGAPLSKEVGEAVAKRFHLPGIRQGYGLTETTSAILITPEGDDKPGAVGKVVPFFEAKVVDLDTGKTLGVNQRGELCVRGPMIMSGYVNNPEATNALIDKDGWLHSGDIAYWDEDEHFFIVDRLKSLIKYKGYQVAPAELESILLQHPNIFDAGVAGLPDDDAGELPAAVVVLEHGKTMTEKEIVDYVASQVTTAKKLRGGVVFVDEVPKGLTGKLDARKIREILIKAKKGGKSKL
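Purified P. pyralis luciferase (10nM final) with 10uM D-luciferin and 10uM ATP (Km levels) in 50mM Tris acetate pH 7.5, 10mM Mg acetate, 0.01% Tween-20, 0.05% BSA; qHTS 6-point titration, ~60 µM downward; luminescence read.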
NPC1 prom act: activators of NPC1 promoter; Huh7 NPC1 promoter luciferase reporter, 24 h; Potency, µM (series often up to 9.22 µM), most hits filed as activators; 2.4% of 320,000 active; further: nearly all actives have a fitted effect of over 60% in size
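In 1536-well qHTS, Huh7 cells harboring an NPC1 promoter–luciferase construct received compound for 24 h; activation was quantified by luminescence following luciferase reagent addition.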
p53 reactivation: re-activators of mutant p53; H1299 p53-A138V BP100-luciferase reporter, luminescence, 24 h; Potency, µM (series often up to 92.2 µM), usual class: activators; 0.063% of 320,000 active; AID 504706; further: nearly all actives have a fitted effect of over 45% in size
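H1299 (p53-null), stable ts p53-A138V + BP100-Luc; 1000 cells/well, Opti-MEM/10% FBS; cpd 4 pt, 1:5; 24 h, 37 deg C, 5% CO2; detection reagent 10 min RT; luminescence.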
Hits are given with their value; - = inactive; ? = inconclusive; . = no result given; [ ] = dose if it differs, or a comment. The call rests on the fitted dose curve; in most records, active means well fitted curve in the direction sought with a large enough effect; inconclusive means small, poorly fitted or top-dose-only effect, or another doubt; inactive means no such curve, though single readings can be large; an effect the other way counts as inactive or inconclusive.

SMILES	ELG1 genotoxic	SMN2 splice up	Rab9 promoter act	FLuc counter	NPC1 prom act	p53 reactivation
NC(=O)C1CCN(C(=O)c2ccc(-c3ccccc3Cl)o2)CC1	?	.	2.5µM	9.5µM	?	?
O=C(COc1ccccc1[N+](=O)[O-])N1CCCc2ccccc21	-	.	-	-	-	-
Cc1cc2nc(-c3ccc(SCC(=O)Nc4ccc5c(c4)OCCO5)nc3)[nH]c2cc1C	?	?	4µM	0.34µM	2.8µM	-
Cc1ccc(N2CC(C(=O)Nc3c4c(nn3C(C)(C)C)CS(=O)(=O)C4)CC2=O)cc1 (stereo not given)	-	.	-	-	-	-
CSc1cnc2c(=O)n(C)c(=O)[nH]c2n1	-	-	-	-	-	-
CCN(CC(=O)NCc1ccc(Cl)cc1)C(=O)CCc1ccccc1	-	.	-	-	-	-
Cc1nc2ccn(Cc3ccco3)c(=O)c2cc1C(=O)N1CCN(c2ccccc2F)CC1	.	.	.	-	.	.
COC(=O)c1ccc(/C=N/NC(=O)c2cccc(F)c2)cc1	?	14µM	3.2µM	-	2µM	-
CCCCC(=O)Nc1ccc2c(c1)nc1n2CCSC1	7.3µM	?	3.5µM	24µM	3.5µM	-
CSc1ncc(C(=O)NCc2cccc(C)c2)c(-c2ccccc2)n1	.	.	.	-	.	.
COc1ccc2nc(NCc3ccccc3)[nH]c2c1	?	12.6µM	?	15.1µM	-	.
Oc1ccc(-c2nccc(-c3ccc(Br)cc3)n2)cc1	-	.	-[1.84 µM]	?	-	-
Cc1nn(-c2ccccc2)c(Cl)c1/C=C/C(=O)c1ccccc1	18µM	-	-	3.8µM	-	?
CC(=O)N/N=C/c1c(C)[nH]n(-c2ccccc2)c1=O	-	-	-	-	-	-
C=CCn1c(C)cc(C(=O)CN2C(=O)c3ccccc3S2(=O)=O)c1C	-	.	-	1.5µM	-	-
O=C(N/N=C/c1ccoc1)c1ccc([N+](=O)[O-])cc1	-	.	-	21µM	-	-
Cc1ccc(N/C=C2\CCCCC2=O)nc1	?	-	?	21µM	-	-
COCCOC(=O)Cn1nnc2sc(-c3ccccc3)cc2c1=O	.	-	.	-	.	.
O=C(N=C1SC2CS(=O)(=O)CC2N1c1cccc(Cl)c1Cl)C1CC1 (stereo not given)	-	.	-	-	-	-
CCOc1ccc2nc(N3CCC(C(=O)N4CCN(C(=O)c5ccco5)CC4)CC3)sc2c1	-	-	-	13.5µM	-	-
Cc1ccc(-c2nc3ccccc3[nH]2)cc1NC(=O)/C=C/c1ccco1	-	-	?	8.5µM	-	-
Cc1nn(Cc2ccc(C(=O)NC(C)(C)C)o2)c(C)c1Br	-	-	-	-	-	-
O=C(N/N=C/c1cc(Br)cc(Br)c1O)c1ccncc1	?	-	-	-	-	-
CCC(=O)Nc1ccc(NC(=O)c2ccco2)cc1	?	-	2.82µM	19µM	2.82µM	-
COc1cc(CCN2C(=O)c3cccc4cccc(c34)C2=O)c(S(=O)(=O)NCCCO)cc1OC	-	-	-	21µM	-	-
SMILES	ELG1 genotoxic	SMN2 splice up	Rab9 promoter act	FLuc counter	NPC1 prom act	p53 reactivation
COC(=O)c1sc(NC(=O)Cc2cccs2)nc1C	21µM	?	-	?	-	-
Oc1ccc(/C=N/NC(=S)N/N=C/c2ccc(O)cc2)cc1	?	?	-	0.19µM	-	-
COc1cccc(C(=O)Nc2cc(NC(=O)c3cccs3)ccc2C)c1OC	-	.	-	21µM	-	.
CCc1ccc(NC(=O)c2ccc(-c3ccccc3)s2)cc1	.	.	.	-	.	.
Cn1cccc1/C=N/NC(=O)c1sc2ccccc2c1Cl	-	-	?	2.69µM	?	-
NC(=O)C1CCN(c2nc(-c3ccc([N+](=O)[O-])cc3)cs2)CC1	.	.	.	-	.	.
O=Cc1ccccc1OCc1ccc2c(c1)OCO2	13µM	.	-	1.3µM	-	-
COc1ccc(CN(C(=O)c2cc3ccccc3oc2=O)C2CCS(=O)(=O)C2)cc1 (stereo not given)	-	-	-	-	-	-
CC(C)(C)c1ccc(Cn2nnc3c(=O)[nH]c(C4CCCN(C(=O)c5cccs5)C4)nc32)cc1 (stereo not given)	-	.	-	-	-	-
Cc1ccc(C(=O)Nc2nc(COc3ccccc3)cs2)s1	.	-	.	17µM	.	.
Cc1cc(Br)cc(/C=N/NC(=O)c2ccc3c(c2)OCO3)c1O	-	.	-	?	-	-
